# Reference: PubChem BioAssay (Tox21)
# Records with an inconclusive call do not appear. Entries that show only a call come without a potency. Some compounds were tested as several samples or in several runs, with calls that do not always agree. Active and inactive are the calls of the source. Calls follow the shape of the dose curve; as a rule, active = well fitted inhibition curve with a large enough effect in the repeat runs; inconclusive = weak or mixed curves; inactive = flat fitted curve, though single readings scatter.
# Biological target: Voltage-gated inwardly rectifying potassium channel KCNH2 (Homo sapiens) (UniProt Q12809)
# Sequence (Q12809 whole entry, looked up): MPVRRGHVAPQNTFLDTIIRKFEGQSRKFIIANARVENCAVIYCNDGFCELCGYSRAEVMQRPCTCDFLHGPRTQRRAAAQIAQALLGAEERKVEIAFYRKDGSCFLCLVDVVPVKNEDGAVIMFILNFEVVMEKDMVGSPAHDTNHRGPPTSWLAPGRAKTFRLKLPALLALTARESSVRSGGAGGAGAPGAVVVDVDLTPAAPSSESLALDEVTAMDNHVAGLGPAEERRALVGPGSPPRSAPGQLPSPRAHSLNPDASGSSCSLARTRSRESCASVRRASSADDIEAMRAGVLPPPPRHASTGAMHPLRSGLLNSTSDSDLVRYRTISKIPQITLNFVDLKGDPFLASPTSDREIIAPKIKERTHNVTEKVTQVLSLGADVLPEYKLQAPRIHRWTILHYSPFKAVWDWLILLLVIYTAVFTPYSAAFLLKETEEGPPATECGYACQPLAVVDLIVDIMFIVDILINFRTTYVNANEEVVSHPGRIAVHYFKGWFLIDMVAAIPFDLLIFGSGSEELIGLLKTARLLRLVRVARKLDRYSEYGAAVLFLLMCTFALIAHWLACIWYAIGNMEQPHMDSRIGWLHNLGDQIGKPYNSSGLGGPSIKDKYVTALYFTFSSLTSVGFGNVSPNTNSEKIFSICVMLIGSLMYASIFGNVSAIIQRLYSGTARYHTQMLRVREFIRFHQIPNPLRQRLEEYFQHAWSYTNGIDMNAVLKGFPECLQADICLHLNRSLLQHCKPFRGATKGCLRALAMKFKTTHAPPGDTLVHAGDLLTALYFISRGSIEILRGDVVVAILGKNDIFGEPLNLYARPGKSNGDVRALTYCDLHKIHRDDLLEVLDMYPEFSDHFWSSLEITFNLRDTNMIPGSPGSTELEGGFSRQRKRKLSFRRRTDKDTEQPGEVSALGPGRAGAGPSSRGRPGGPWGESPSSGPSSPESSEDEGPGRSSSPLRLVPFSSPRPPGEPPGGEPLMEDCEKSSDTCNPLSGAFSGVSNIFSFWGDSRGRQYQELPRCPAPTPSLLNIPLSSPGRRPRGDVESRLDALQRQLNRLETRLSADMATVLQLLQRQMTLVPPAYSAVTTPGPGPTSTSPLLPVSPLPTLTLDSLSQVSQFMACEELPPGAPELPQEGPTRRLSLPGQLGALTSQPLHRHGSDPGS
# Assay: Human Ether-a-go-go-Related Gene (hERG) channel small molecule antagonists: fluorescence cell-based qHTS assay (AID 1671200); also: nearly all actives have a fitted effect of over 50% in size
# Settings: hERG-U2OS cells, FluxOR thallium flux fluorescence; series mostly up to 76.8 µM
# Excerpt: National Center for Advancing Translational Sciences [NCATS]
# U.S. Environmental Protection Agency [EPA]
# National Institutes of Environmental Health Sciences [NIEHS]
# National Toxicology Program [NTP]
# U.S. Food and Drug Administration [FDA]
# Mutations in the hERG channel cause Long QT (LQT) syndrome. LQT syndrome is a cardiac disorder which can cause ventricle arrhythmia and sudden death. Additionally, compounds which block the hERG channel can cause acquired LQT syndrome. Several FDA approved drugs have been removed from the market due to their hERG blocking activity. A cell-based hERG channel inhibition assay can be used to screen chemical compounds that inhibit hERG channel. This assay measures hERG channel activity using thallium ions as surrogate ions to measure potassium into the cells.
# Tox21 Assay Protocol Summary:
# hERG-U2OS cells were resuspended in culture medium and dispensed into 1536-well, black wall/clear-bottom plates at 1000cells/well/3uL using a Multidrop Combi dispenser (Thermo Fisher, Waltham, MA). After plates were incubated at 37 C overnight, 3 uL of Loading Buffer provided by FluxOR II Potassium Ion Channel Assay kit (Thermo, Carlsbad, CA) was added to each well. The assay plates were then incubated at room temperature in the dark for 1h. […] After the assay plates were incubated at room temperature for 10 min, 1 uL of Stimulus Buffer provided by FluxOR II Potassium Ion Channel Assay kit was added into each well and fluorescence intensity (480nm excitation/540nm emission) was continuously measured for 2 min at 1 second intervals using a Functional Drug Screening System (FDSS) 7000EX kinetic plate reader (Hamamatsu, Japan).
# Potency is read from the fitted curve at half-maximal effect.
row,SMILES,Potency
1,CC(=O)c1ccc(S(=O)(=O)NC(=O)NC2CCCCC2)cc1,inactive
2,COC1=CC(=O)C[C@@H](C)[C@]12Oc1c(Cl)c(OC)cc(OC)c1C2=O,inactive
3,COCCOCCOC,inactive
4,CCCCOCCOCCOC(C)=O,inactive
5,C/C=C/c1ccc(O)c(OC)c1,inactive
6,CC(=O)Oc1ccccc1C(=O)O,inactive
7,CC(C)(C)NCC(O)c1ccc(O)c(CO)c1 (stereo not given),inactive
8,CCN(CC)CCOC(=O)c1ccc(N)cc1,inactive
9,NC(=O)OCC(COC(N)=O)c1ccccc1,inactive
10,O=C(O)Cc1cccc2ccccc12,inactive
11,Cc1c(N(C)C)c(=O)n(-c2ccccc2)n1C,inactive
12,CN/C(=C\[N+](=O)[O-])NCCSCc1ccc(CN(C)C)o1,inactive
13,COCC(C)N (stereo not given),inactive
14,CCCCC/C(C=O)=C\c1ccccc1,inactive
15,C=C(C)C(N)=O,inactive
16,OCCCc1ccccc1,inactive
17,CCCCCCCCCCCCCCCCCC(=O)OCC(O)CO (stereo not given),inactive
18,Cc1cccc(C)c1O,inactive
19,CCn1cc(C(=O)O)c(=O)c2ccc(C)nc21,inactive
20,COc1ccc(C(=O)c2ccccc2)c(O)c1,38.3 µM (active) and inactive

row,SMILES,Potency
1,Cc1ccc(O)c(-n2nc3ccccc3n2)c1,inactive
2,CN(C)Cc1cc(CN(C)C)c(O)c(CN(C)C)c1,inactive
3,CC(=O)OC/C=C(C)/C=C/C=C(C)/C=C/C1=C(C)CCCC1(C)C,inactive
4,C=CCOC(=O)CC(C)C,inactive
5,O=[N+]([O-])c1ccc(O)cc1,inactive
6,COc1cc(C=O)ccc1O,inactive
7,CCCCOCCOCCSC#N,inactive
8,COC(=O)C1CCC(C(=O)OC)CC1 (stereo not given),inactive
9,Nc1cccc(N)c1,inactive
10,CCCCCCCCOc1ccc(C(=O)c2ccccc2)c(O)c1,inactive
11,C=C(C)OC(C)=O,inactive
12,Cn1cnc2c1c(=O)[nH]c(=O)n2C,inactive
13,O=C1CCCCCN1,inactive
14,NC(N)=NC(N)=NCCc1ccccc1,inactive
15,CO[C@H]1C=CO[C@@]2(C)Oc3c(C)c(O)c4c(O)c(c(/C=N/N5CCN(C)CC5)c(O)c4c3C2=O)NC(=O)/C(C)=C\C=C[C@H](C)[C@H](O)[C@@H](C)[C@@H](O)[C@@H](C)[C@H](OC(C)=O)[C@@H]1C,inactive
16,CCOC(=O)C(C)(C)Oc1ccc(Cl)cc1,inactive
17,C[C@]12C=CC(=O)C=C1CC[C@@H]1[C@@H]2C(=O)C[C@@]2(C)[C@H]1CC[C@]2(O)C(=O)CO,inactive
18,CCN1CCCC1=O,inactive
19,OC[C@@H](O)[C@@H](O)[C@H](O)[C@H](O)CO,inactive
20,CC(=O)CCC(C)C,inactive
